In the library only some 10% were active in any assay of this set; here they are far more common.
PNC assembly inh = High Content Assay for Compounds that inhibit the Assembly of the Perinucleolar Compartment; AID 2417, 2010; activity change (PNC), negative = inhibition, % at 10 µM; PC3M PTB-GFP, PNC prevalence imaging, 16 h; stronger effect = lower value; 3.1% of 140,000 active;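 active means readout at or below -70, meaning at least 70% loss of cells showing the perinucleolar compartment, a nuclear body marking cancer cells; inconclusive means readout between -30 and a set limit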;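 further: plate controls were DMSO wells for no effect and camptothecin positive control wells for full effect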
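Read-out is percentage of cells bearing a perinucleolar compartment, from automated 20x imaging of fixed, Hoechst-stained PC3M PTB-GFP cells. Cells were seeded 4 h, then exposed 16 h to compound (23 nl of library stock) in duplicate plates.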
12-hLO inh = qHTS Assay for Inhibitors of 12-hLO (12-human lipoxygenase); Polyunsaturated fatty acid lipoxygenase ALOX12 (Homo sapiens), P18054; purified 12-hLO, xylenol orange hydroperoxide absorbance; Potency, µM (highest dose often 57.1 µM), inactives show top-dose activity change, negative = inhibition, most hits filed as inhibitors; 0.12% of 150,000 active; AID 1452, 2008; active means well fitted inhibition curve with a large enough effect; inconclusive means small, poorly fitted or top-dose-only effect; further: potency means the concentration at half of the fitted maximal effect; nearly all actives have a fitted effect of over 55% in size
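150 nM 12hLO, 25 mM Hepes pH 7.0 + 0.01% Triton X-100; cpd preinc 15 min RT; 40 uM arachidonic acid, 30 min RT; Fe-XO 30 min; A573/A405 ratio as read-out.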
ALDH1A1 block = qHTS Assay for Inhibitors of Aldehyde Dehydrogenase 1 (ALDH1A1) | Purified ALDH1A1, NADH fluorescence, propionaldehyde substrate | 7.3% of 220,000 active | Potency, µM (titrated, usually from 75.3 µM), for the others: top-dose activity, negative = inhibition, hits mostly inhibitors;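 further: potency means the concentration at half of the fitted maximal effect; plate controls were no enzyme wells and a reference inhibitor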
Target sequence (P00352 whole entry, looked up): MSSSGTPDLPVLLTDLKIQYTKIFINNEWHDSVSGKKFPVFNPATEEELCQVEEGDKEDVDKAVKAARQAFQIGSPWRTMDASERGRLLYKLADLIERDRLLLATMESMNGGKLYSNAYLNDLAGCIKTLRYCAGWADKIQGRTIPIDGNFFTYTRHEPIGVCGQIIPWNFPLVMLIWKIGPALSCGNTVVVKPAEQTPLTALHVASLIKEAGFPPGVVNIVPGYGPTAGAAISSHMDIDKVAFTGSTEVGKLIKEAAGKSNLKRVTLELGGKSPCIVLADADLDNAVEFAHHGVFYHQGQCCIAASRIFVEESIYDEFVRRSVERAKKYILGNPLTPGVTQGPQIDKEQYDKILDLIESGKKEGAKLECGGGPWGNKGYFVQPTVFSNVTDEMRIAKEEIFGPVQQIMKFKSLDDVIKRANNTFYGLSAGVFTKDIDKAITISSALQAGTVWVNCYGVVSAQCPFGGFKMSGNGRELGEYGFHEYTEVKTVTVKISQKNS
LMNA splice mod = qHTS Assay for Modulators of Lamin A Splicing; 0.01% of 200,000 active; Potency, µM (doses to about 46.1 µM), for inactives: top-dose ratio change, negative = inhibition, hits mostly inhibitors; HeLa LMNA splicing GFP/RFP minigene ratio, 48 h; active means well fitted inhibition curve with a large enough effect in the signal ratio, with a control signal flat, not every such curve was filed as active; inconclusive means small, poorly fitted or top-dose-only effect, or effect the other way, or a change in a side signal; the % refers to the signal ratio; further: potency means the concentration at half of the fitted maximal effect
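S3 HeLa cells stably expressing lamin A-EGFP splicing minigene plus DsRed2, 600 cells/well, 48 h compound exposure at 37C. Laser-scanning cytometry; analysed as GFP (500-530 nm)/RFP (575-640 nm) total intensity ratio; 0.5% DMSO vehicle.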
HPGD block = qHTS Assay for Inhibitors of HPGD (15-Hydroxyprostaglandin Dehydrogenase); Potency, µM, without a hit: top-dose activity change, negative = inhibition, most hits filed as inhibitors; purified HPGD, NADH fluorescence kinetic, PGE2 substrate; 4.3% of 150,000 active; 15-hydroxyprostaglandin dehydrogenase [NAD(+)] (Homo sapiens), P15428; further: potency means the concentration at half of the fitted maximal effect
Target sequence (P15428 whole entry, looked up): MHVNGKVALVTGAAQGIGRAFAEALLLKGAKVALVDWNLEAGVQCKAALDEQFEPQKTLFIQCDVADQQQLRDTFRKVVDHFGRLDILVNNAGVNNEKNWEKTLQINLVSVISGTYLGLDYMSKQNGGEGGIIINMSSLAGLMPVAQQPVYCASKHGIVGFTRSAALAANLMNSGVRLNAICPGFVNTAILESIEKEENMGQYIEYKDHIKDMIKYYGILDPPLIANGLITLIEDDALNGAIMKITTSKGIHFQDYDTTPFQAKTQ
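NADH formation kinetics: reaction with 30 uM PGE2 and 1 mM NAD+ (final), 20 nM enzyme, Tris-HCl pH 8 with Tween 20, after 15 min compound preincubation at room temperature. Fluorescence change, last versus first of five reads.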
* = called active by the depositor; ? = inconclusive; / = no result shown; ! = a repeat was not active; [ ] = another dose, or the depositor's remark. Unless noted, the call rests on the fitted dose curve; in most records, active means well fitted inhibition curve with a large enough effect (not every such curve was filed as active); inconclusive means small, poorly fitted or top-dose-only effect, or another doubt; inactive means no such curve, though single readings can be large or run the other way. Unless noted, on the % scale 0 is the no-effect control and ±100 the full control effect.

SMILES	PNC assembly inh	12-hLO inh	ALDH1A1 block	LMNA splice mod	HPGD block
COc1ccc(/C=N/NC(=O)CO/N=C(\C)c2cccs2)cc1	-9.5	6.1%	22.4µM*	7.4%	-19.9%
O=C(O)c1ccccc1C(=O)NNc1ccc(F)cc1	59.9	?	7.94µM*	3.1%	?
O=C(c1ccc(F)cc1)C1CCN(C(=O)NC2CCCCC2)CC1	5.5	-9.7%	11.2µM*	?	-8.4%
Cc1cc(C)nc(NS(=O)(=O)c2ccc(NC(=O)c3ccc4c(c3)OCCO4)cc2)n1	/	/	25.1µM*	/	/
COc1cc(CN(C)CC(=O)c2[nH]c(C)c(C(C)=O)c2C)ccc1OC(F)F	-28.7	-1.8%	3.55µM*	?	-16.7%
Nc1ncnc2c1cnn2-c1ccccc1	6.4	-3.4%	?	17.5%	-29.1%
COc1ccc(C)cc1NC(=O)N1CCN(S(=O)(=O)c2ccc3c(ccn3C)c2)CC1	/	/	/	7.1%[46 µM]	/
COc1ncnc2c1NC1=C(S2)C(=NCCC(=O)O)CC(C)(C)C1	-14.2	-28.3%	5.01µM*	8.1%	/
Cc1cc(C)c(NC(=O)C(C)n2c(=O)cc(-c3ccccc3)c3c(C)nn(C)c32)c(C)c1 (centres undefined)	/	/	/	17.6%[46 µM]	/
COC(=O)c1cc(NC(=O)c2ccc3c(c2)N(Cc2cccc(Cl)c2)C(=O)c2ccccc2S3=O)cc(C(=O)OC)c1 (centres undefined)	/	/	/	13.7%[46 µM]	/
CCC(=O)Oc1ccc2c(c1)CCC1C2CC[C@]2(C)C(OC(=O)CC)CCC12 (some centres undefined)	/	-0.6%[0.00818 µM]	3.1%	/	-7.0%
O=C(O)/C=C\[C@H](O)c1ccc(Cl)cc1	/	2.6%	/	/	/
CCN(CC)S(=O)(=O)c1ccc(-c2nnc(SCC(=O)c3ccc(OC)cc3)o2)cc1	?	-9.9%	0.355µM*	5.0%	-6.9%
Cc1ccccc1-c1ccc(=O)n(CC(=O)Nc2ccc(C(=O)N3CCCC3)cc2)n1	16.7	-5.2%	?	-1.7%	14.1µM*
O=C(/C=C/c1ccco1)NC1CCCC1	/	/	22.4µM*	/	/
CC(C)[C@H](NC(=O)OCc1ccccc1)C(=O)N[C@H](C=O)Cc1ccccc1	/	-6.0%	-17.7%	?	-15.3%
C(=N\n1cnnc1)/c1cn(Cc2ccccc2)c2ccccc12	-4.8	-4.2%	12.6µM*	20.5%	-17.9%
N/C(=N\OC(=O)COc1ccc([N+](=O)[O-])cc1)c1ccncc1	/	/	7.9%	/	/
Cc1nc2c(=O)n(-c3ccc(F)c(Cl)c3)nc(C)c2s1	/	/	-0.7%	/	/
C/C(=N\Nc1ccc(F)cc1F)c1ccc(Br)s1	/	/	12.6µM*	-3.5%[46 µM]	/
Cc1csc(NC(=O)C(CC(C)C)NS(=O)(=O)c2ccc3c(c2)oc(=O)n3C)n1 (centres undefined)	-81.7*	0.4%	1.2%	6.4%	-14.0%
CCc1ccc(/C=C\C(=O)N2CCc3ccccc3C2)cc1	74.3	-7.0%	0.9%	1.3%	11.2µM*
CCCS(=O)(=O)N1CCC(C(=O)NCCOC)CC1	/	/	/	6.3%[46 µM]	/
COc1cccc(Cn2c(=O)n(CC3CCC(C(=O)NC(C)C)CC3)c(=O)c3sccc32)c1 (centres undefined)	/	/	/	13.8%[46 µM]	/
CC1(C)CC(=O)C(C2C3=C(CC(C)(C)CC3=O)Oc3ccccc32)=C(O)C1 (centres undefined)	?	0.1%	28.2µM*	5.7%	-7.7%
SMILES	PNC assembly inh	12-hLO inh	ALDH1A1 block	LMNA splice mod	HPGD block
CCCCCCCCNC(C)C(O)c1ccc(SC(C)C)cc1 (centres undefined)	-114.6*	-1.6%	7.94µM*!	?	-3.5%
Cc1ccc(C)c(Nc2ncnc(N)c2[N+](=O)[O-])c1	-123.8*	1.0%	3.0%	?	-29.0%
Cc1ccc(S(=O)(=O)Nc2nc(C)c(NC(=O)Nc3ccc(Cl)cc3Cl)s2)cc1	?	7.08µM*	-5.6%	12.0%	-5.0%
Cc1cc(NC(=O)CSc2nnc(Cc3ccccc3)n2C)no1	?	-3.1%	1.8%	-2.7%	-14.7%
COc1ccc(N2CCN(C(=O)c3ccc(C)cc3)CC2)c([N+](=O)[O-])c1	10.3	-1.8%	11.2µM*	-10.6%	-26.3%
Cc1ccc(S(=O)(=O)N2CCN(C(=O)C3Cc4ccccc4CN3C(=O)c3ccco3)CC2)cc1 (centres undefined)	67.3	12.5%	8.91µM*	-3.6%	-9.8%
CC(Cc1n[nH]c(=S)o1)c1ccccc1 (centres undefined)	/	/	17.8µM*	-7.0%[46 µM]	/
COc1cccc(NS(=O)(=O)c2ccc3c(c2)CCCN3C(C)=O)c1	26.1	-4.9%	?	?	4.0%
COc1ccc(S(=O)(=O)Nc2cc3c4c(oc3c3ccccc23)CC(C)(C)CC4=O)cc1	57.3	-8.1%	3.16µM*	2.8%	-18.8%
COc1ccccc1N1CCN(CCn2c(=O)c3c(c4ccccc4n3C)n(C)c2=O)CC1	/	/	14.9%	/	/
Cc1cc2n(n1)CCC(=O)N2Cc1ccc(C(=O)Nc2ccc(F)cc2F)cc1	/	/	/	12.6%[46 µM]	/
O=C1SC(SC(=Nc2ccccc2)Nc2ccccc2)C(=O)N1c1ccccc1 (centres undefined)	-4.1	0.2%	25.1µM*	?	-12.4%
OB(O)c1csc2ccccc12	/	-0.3%	0.2%	/	-4.6%
O=C(Nc1ccc(F)cc1F)C(Cc1ccccc1)N1Cc2ccccc2C1=O (centres undefined)	/	/	/	2.9%[46 µM]	/
C/C(=N\NC(=O)c1cccc(Cl)c1)C1C(=O)c2ccccc2C1=O	12.4	-8.0%	12.6µM*	?	?
CC(=O)c1cc(-c2ccc(F)cc2)n(CCC(=O)Nc2nc3c(C)cccc3s2)c1C	/	/	/	26.5%[46 µM]	/
Cc1cc(C)c(C(=O)O)c(CC(C)(C)C(=O)O)c1	/	/	1.7%	7.6%[46 µM]	/
CC(C(=O)OCC(=O)Nc1ccc(S(=O)(=O)N2CCCCC2)cc1)N1C(=O)c2ccccc2C1=O (centres undefined)	12.5	-4.6%	-7.9%	8.1%	-8.7%
O=C(c1ccc(N2CCCC2=O)cc1)N1CCN(c2ccccc2)CC1	35.8	-0.4%	8.9%	8.6%	-2.6%
N#CC1=C(N)C(C#N)(C#N)C(c2cccnc2)C2CN(C(=O)OCc3ccccc3)CC=C12 (centres undefined)	-6.9	-10.3%	?	-17.2%	-17.6%
COc1cccc([C@@H]2Oc3ccc(Br)cc3C[C@H]2OC(=O)N[C@H]2CCCc3ccccc32)c1	/	/	2.0%	/	-7.5%
O=C(CSc1ncnc2[nH]ncc12)Nc1cccc(Oc2ccccc2)c1	/	/	20µM*	-9.2%[46 µM]	/
COCCOC(=O)c1c(NC(=O)CNCc2ccco2)sc(C(N)=O)c1C	/	/	10µM*	15.0%[46 µM]	/

Screening results as filed in PubChem.
